Assay outcomes (PubChem)
3CLpro inhibitor – SARS-CoV 3CLpro protease inhibition; 290,000 tested, 0.14% active; recombinant SARS-CoV 3CLpro, quenched FRET peptide cleavage; AID 1706; P0C6X7; inhibition, % at 6 µM; in the data active = inhibition above about 12%
BoNT-A LC inh2 – inhibitors of Botulinum neurotoxin A light chain protease; multiplex microsphere protease substrate cleavage, flow cytometry; inhibition, % at 10 µM; 360,000 tested, 0.17% active; AID 588499; note: plate controls were buffer without enzyme for full effect and enzyme alone for no effect
Bead autofluor – compound fluorescence in toxin protease inhibitor counterscreen. compound autofluorescence counterscreen, microsphere flow cytometry; hits give high values. fluorescence intensity (test concentration not listed). 360,000 tested, 3.1% active. AID 624483; in the data active = fluorescence intensity above about 16000; inconclusive = no clear call, values can overlap the other calls
BoNT F protease – blocks Botulinum neurotoxin F light chain protease. inhibition, % at 10 µM. AID 588497. 360,000 tested, 0.22% active. Multiplex microsphere protease cleavage assay, flow cytometry; in the data active = inhibition above about 35%, passing the limit was not always enough; inconclusive = no clear call, values can overlap the other calls; note: plate controls were buffer without enzyme for full effect and enzyme alone for no effect
Anthrax LF inh2 – inhibitors of Bacillus anthracis lethal factor protease. P15917. multiplex microsphere protease cleavage assay, LF. inhibition, % at 10 µM. 360,000 tested, 0.12% active. AID 588501; note: plate controls were buffer without enzyme for full effect and enzyme alone for no effect
CCHFV vOTU inh – blocks the CCHF virus ovarian tumor domain protease; CCHFV vOTU protease, Pep-AMC fluorescence; inhibition, % at 11.5 µM; 370,000 tested, 0.55% active; in the data active = inhibition above about 30%; note: 0% = vehicle wells with enzyme and 100% = no enzyme wells
Starred values were filed as active, the others as inactive; ? = inconclusive; . = not tested or not shown. This is a sample that favours compounds with a hit; in the whole collection about 3.9% have one here. Cut-off read from the data, not from the text of the source, unless noted: active = inhibition above about 30%; inconclusive = no clear call, values can overlap the other calls; inactive = below that.

SMILES | 3CLpro inhibitor | BoNT-A LC inh2 | Bead autofluor | BoNT F protease | Anthrax LF inh2 | CCHFV vOTU inh
COc1cc2[nH]c(=S)n(NC(=O)CC(C)C)c(=O)c2cc1OC | 4 | ? | 24467* | -3 | -4 | -10
O=C(NNC(=O)C1CCCCC1)c1cnccn1 | 2 | 3 | 22696* | 4 | 1 | -1
COC(=O)c1cn[nH]c1NC(=S)Nc1ccc(C)cc1Cl | -2 | ? | 23473* | -2 | 0 | -6
Brc1ccc(OCc2ccccc2)c(CNCc2ccncc2)c1 | -6 | -3 | 16749* | -15 | -9 | -5
COCCn1cc(C(=O)N2CCC3(CC2)OCCO3)c2c3ccccc3n(C)c2c1=O | -5 | 0 | 9721 | 1 | -1 | -50
Cc1cc(C(=O)Nc2nc3ccc(S(C)(=O)=O)cc3s2)c(C)o1 | 2 | 2 | 22296* | 0 | -5 | -2
CCCCCCC(=O)NC1CCCCN(Cc2cccc(Cl)c2)C1=O (stereo unspecified) | . | . | . | . | . | 15
O=C(COC(=O)c1ccccc1SCC(=O)N1CCCC1)Nc1ccccc1C(F)(F)F | -4 | 0 | 5803 | -2 | 2 | -8
O=C(CN1CCCc2ccccc21)NCc1ccccc1F | . | . | . | . | . | 1
Cc1cccc(-n2c(SCC(=O)NCc3ccco3)nnc2-c2ccco2)c1 | 5 | 0 | 7333 | -2 | -1 | -14
Cc1nc2ccccc2cc1C(=O)N/N=C/c1cccs1 | -3 | 3 | 2060 | 38* | 1 | 5
O=C(Nc1ccccc1)Nc1cccc(C(F)(F)F)c1 | 5 | -1 | 4369 | 1 | -7 | -7
CNc1oc(Cc2cccc3ccccc23)nc1C#N | 0 | -4 | 17571* | -4 | -4 | -1
COc1ccc(/C=C2\SC(=O)N(CC(=O)NCCC(C)C)C2=O)cc1OC | 0 | 4 | 3482 | 43* | -2 | -2
CC(C)OC(=O)c1cccnc1N1CCN(c2ccc(F)cc2)CC1 | -5 | -2 | 23861* | -2 | -3 | 3
O=C(OCC(F)(F)C(F)F)c1ccccc1C(=O)Oc1ccc(F)cc1F | 5 | ? | 20051* | 3 | 0 | 2
O=C(NCCCN1CCOCC1)c1ccc(CS(=O)(=O)c2ccc(Br)cc2)o1 | -6 | 0 | 4344 | -4 | -2 | -1
O=C(CSc1nc2ccccc2[nH]1)c1c[nH]c2ccccc12 | 1 | 1 | 3433 | 0 | -3 | -3
COC(=O)C[C@@H]1CC[C@H]2[C@H](COc3ccc(NC(=O)c4ccc(OC)cc4)cc3C(=O)N2C)O1 | . | . | . | . | . | -2
COc1cc(CO)cc(Br)c1OCC(=O)N1CCCCC1 | -1 | 3 | 21247* | 4 | -4 | 3
COc1ccc(C2N(C(=O)CN3CCOCC3)CCN2S(=O)(=O)c2ccccc2)cc1 (stereo unspecified) | 0 | ? | 22919* | -4 | -4 | -5
CSCCC(N=Cc1c(O)n(-c2ccc(F)cc2)c(=O)[nH]c1=O)C(=O)OC(C)(C)C (stereo unspecified) | 3 | 1 | 4352 | -2 | 3 | 2
COC(=O)C1CN(Cc2cn(Cc3ccc(OC)cc3)nn2)CCS(=O)(=O)N1Cc1ccccc1 (stereo unspecified) | . | . | . | . | . | -4
Cc1ccc(-c2cc(NC(=O)CCl)n(-c3ccccc3)n2)cc1 | 11 | 1 | 2599 | 13 | 1 | 9
O=[N+]([O-])c1ccc(/C=N/Nc2nc(N3CCCCC3)nc(N3CCCCC3)n2)o1 | -1 | 4 | 21202* | 2 | 11 | 10
SMILES | 3CLpro inhibitor | BoNT-A LC inh2 | Bead autofluor | BoNT F protease | Anthrax LF inh2 | CCHFV vOTU inh
Cc1ccc(C)c(NC(=O)CSc2nnc([C@@H](N)Cc3c[nH]c4ccccc34)o2)c1 | . | -4 | 24677* | -12 | -3 | -7
Cc1cc(Cl)ccc1OC(C)c1nnc(N)s1 (stereo unspecified) | 4 | -1 | 16493* | -1 | -2 | 11
N#CC(c1ccc(Cl)cc1)N1CCOCC1 (stereo unspecified) | 0 | -2 | 3401 | 3 | 0 | 0
NC(=O)CSCc1cccc(Br)c1 | 2 | -2 | 3688 | -26 | -8 | 2
Cc1ccc(Cn2ccc(NC(=O)c3cc(-c4cccs4)on3)n2)cc1 | -4 | -3 | 25079* | -6 | 0 | 1
CCOC(=O)[C@@]12CN(C(=O)OC(C)(C)C)CC=C1N(Cc1ccc(OC)cc1)C(=O)[C@H]2CC(=O)N1CCCCC1 | . | . | . | . | . | 8
O/N=C/c1ccc2ccccc2n1 | 8 | -2 | 3713 | 41* | -10 | -10
Cc1ccc(-n2c(-c3ccncc3)n[nH]c2=S)cc1 | -4 | -1 | 4300 | -4 | 1 | 5
CCOc1cc(NC(=O)c2ccco2)c(OCC)cc1NC(=O)CCC(=O)NCc1cccnc1 | 2 | 2 | 19666* | 0 | -3 | .
COCCCNC(=O)c1oc(=O)c2ccccc2c1-c1ccc(C)cc1 | . | . | . | . | . | -4
Cc1ccccc1OCCSc1nnc(-c2ccncc2)n1C | -1 | 9 | 19279* | 11 | -18 | 21
Cc1nnc(C)c2c(C)n(C(C)c3ccccc3)c(C)c12 (stereo unspecified) | -7 | 1 | 3434 | -22 | -4 | -1
CNc1oc(-c2ccccc2F)nc1S(=O)(=O)c1ccc(C)cc1 | 2 | 0 | 4632 | 8 | 6 | 1
COC(=O)[C@]12C[C@H](CC(=O)NCCCN3CCCC3=O)C(=O)N(CCC3=CCCCC3)C1=C[C@H](C(C)C)O[C@@H]2C1CC1 | . | . | . | . | . | 1
CCc1nnc(NC(=O)Cn2nc(-c3ccccc3OC)ccc2=O)s1 | -6 | ? | 22524* | 1 | -3 | -3
C[C@H](O)[C@@H]1CN2CCc3ccc(N4CCOCC4)cc3[C@@H]2C[C@@H]1N(C)C(=O)c1ccco1 | . | . | . | . | . | -1
COC(=O)[C@]12C[C@H](CC(=O)NCc3ccc(OC)c(OC)c3)C(=O)N(Cc3ccco3)C1=C[C@H](C(C)C)O[C@@H]2C1CC1 | . | . | . | . | . | 4
Cc1ccccc1-c1nnnn1C1CCS(=O)(=O)C1 (stereo unspecified) | 0 | -1 | 2237 | -6 | 0 | -5
O=C(C1CC1)N1CCc2cc(Br)c(S(=O)(=O)NCCCN3CCCCC3)cc21 | . | . | . | . | . | -1
COC(=O)[C@]12C[C@H](CC(=O)N3CCOCC3)C(=O)N(Cc3ccc(Cl)cc3Cl)C1=C[C@H](C1CCCC1)O[C@@H]2C | . | . | . | . | . | 20
COCCCN1C(=O)[C@H](CC(=O)NCCCCc2ccccc2)[C@]2(C(=O)OC)CCCCC=C12 | . | . | . | . | . | 6
CNc1nc2c(c(=O)n(C)c(=O)n2C)n1Cc1ccccc1 | -4 | 2 | 21814* | 3 | -1 | -6
O=C(O)c1ccccc1Nc1ccccc1C(=O)O | 1 | ? | 17128* | -7 | -2 | 16
Cc1c(NC(=O)c2ccco2)c(=O)n(-c2ccccc2)n1C | -2 | 2 | 3714 | ? | 0 | -6
CCNc1oc(-c2ccc(OC)cc2)nc1S(=O)(=O)c1ccc(Br)cc1 | 0 | ? | 21449* | -7 | -1 | -10
CCOC(=O)N(C)C[C@@H]1OCc2cn(nn2)CCCC(=O)N([C@H](C)CO)C[C@H]1C | . | . | . | . | . | 0
